Results filed as inconclusive are left out. A call without a number means that no potency is given here. Active and inactive are the calls of the source. Calls come from the whole dose curve; as a rule, active = well fitted inhibition curve with a large enough effect; inconclusive = small, poorly fitted or top-dose-only effect; inactive = flat fitted curve, though single readings scatter.

Luciferin 4-monooxygenase (Photinus pyralis), sequence (P08659 whole entry, looked up): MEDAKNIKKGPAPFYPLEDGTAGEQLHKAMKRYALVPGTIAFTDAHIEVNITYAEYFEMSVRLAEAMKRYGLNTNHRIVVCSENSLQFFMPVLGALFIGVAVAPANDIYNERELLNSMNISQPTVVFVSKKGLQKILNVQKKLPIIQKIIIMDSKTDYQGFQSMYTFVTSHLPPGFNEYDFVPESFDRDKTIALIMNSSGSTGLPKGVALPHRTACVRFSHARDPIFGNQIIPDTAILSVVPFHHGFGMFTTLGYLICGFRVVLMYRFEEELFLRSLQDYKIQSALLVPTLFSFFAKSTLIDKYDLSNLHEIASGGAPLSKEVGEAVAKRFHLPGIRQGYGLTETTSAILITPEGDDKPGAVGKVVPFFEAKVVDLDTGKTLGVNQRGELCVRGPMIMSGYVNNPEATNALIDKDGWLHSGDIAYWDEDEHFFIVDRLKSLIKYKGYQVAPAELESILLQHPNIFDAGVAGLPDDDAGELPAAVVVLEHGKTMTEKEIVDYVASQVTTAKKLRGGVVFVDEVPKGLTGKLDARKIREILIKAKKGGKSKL

In the experiment the target is Luciferin 4-monooxygenase (Photinus pyralis) (UniProt P08659). Kind of experiment: Biochemical firefly luciferase enzyme assay for NPC (AID 624030).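 Note: purified P. pyralis luciferase at 10 nM with luciferin and ATP substrate; nearly all actives have a fitted effect of over 70% in size.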 To be noted: purified P. pyralis luciferase, luminescence, 5 min; series mostly up to 58.6 µM. The procedure, abridged:
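Purified P. pyralis luciferase at 10 nM in 50 mM Tris Acetate (final), luminescence read within 5 minutes of enzyme addition to compounds. Activity normalised to PTC124 versus DMSO; concentration-response curves classed by r2, magnitude and activity.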
Regarding `CC(NN)c1ccccc1` (stereo unspecified), the Potency entry was “inactive”.
`C[N+]1(CC2COC(c3ccccc3)(c3ccccc3)O2)CCCCC1` (stereo unspecified): the Potency result is “inactive”.
Turning to `C=CC[N+]1([C@H]2C[C@H]3[C@@H]4CC[C@H]5C[C@H](OC(C)=O)[C@@H](N6CCCCC6)C[C@]5(C)[C@H]4CC[C@]3(C)[C@H]2OC(=O)CC)CCCCC1`, the Potency result is “inactive”.
The same measure for `CN(C)CCOC1=Cc2ccccc2Sc2ccc(Cl)cc21`: “inactive”; for `CO[C@@]1(NC(=O)CSC[C@@H](N)C(=O)O)C(=O)N2C(C(=O)O)=C(CSc3nnnn3C)CS[C@@H]21`: “inactive”; for `CN(CC1(C)CCCO1)S(=O)(=O)c1ccc(Cl)c(S(N)(=O)=O)c1` (stereo unspecified): “inactive”.
Consider `O=C(CCCCCCCCC#CI)Oc1ccccc1`, for which the Potency entry was “inactive”.
On to `O=C(O)CCC(=O)OC[C@@H](NC(=O)C(Cl)Cl)[C@H](O)c1ccc([N+](=O)[O-])cc1`, for which the Potency entry was “inactive”.
Consider `CCCCCC(=O)O[C@]1(C(C)=O)CC[C@H]2[C@@H]3CCC4=CC(=O)CC[C@]4(C)[C@H]3CC[C@@]21C`, for which the Potency result was “inactive”.
Turning to `Nc1nnnn1-c1ccccc1`, the Potency result was “inactive”.
As to `Cc1ccc2c(Cl)cc(Cl)c(O)c2n1`, the Potency result is “inactive”.

These data come from PubChem BioAssay (NCATS).
